Test [1] has as its target Tumor necrosis factor receptor superfamily member 10B (Homo sapiens) (UniProt O14763). The test is described as follows: viability loss of caspase-8 NB7 cells with TRAIL – with/without TRAIL, luminescence panel, confirmation (AID 651596). As to conditions: NB7 neuroblastoma + caspase-8, TRAIL sensitization, NB7 Caspase-8, with TRAIL, mean of runs, at 10 µM, stronger effect = higher value.

Experiment in test [2]: as above
As to conditions: NB7 neuroblastoma + caspase-8, without TRAIL, NB7 Caspase-8, without TRAIL, mean of runs, at 10 µM.

Each structure is given as a SMILES string.

Chain of Tumor necrosis factor receptor superfamily member 10B (Homo sapiens) (O14763 whole entry, looked up): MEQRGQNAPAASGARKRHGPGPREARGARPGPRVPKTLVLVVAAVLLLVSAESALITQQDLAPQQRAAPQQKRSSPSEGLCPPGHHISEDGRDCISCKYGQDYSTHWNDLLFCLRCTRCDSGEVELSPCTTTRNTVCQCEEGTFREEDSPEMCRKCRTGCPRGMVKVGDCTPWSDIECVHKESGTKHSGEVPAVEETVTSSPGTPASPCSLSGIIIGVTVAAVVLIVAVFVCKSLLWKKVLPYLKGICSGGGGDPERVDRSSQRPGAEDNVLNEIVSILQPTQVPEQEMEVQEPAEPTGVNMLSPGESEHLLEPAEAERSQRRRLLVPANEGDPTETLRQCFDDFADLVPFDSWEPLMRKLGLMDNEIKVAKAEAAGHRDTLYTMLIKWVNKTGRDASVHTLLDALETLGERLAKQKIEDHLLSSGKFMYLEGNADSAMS

Take `COn1c(SCc2ccc(C)cc2C)nc2ccccc2c1=O`: the values for the activity in test [1] and in test [2] were 69.7% and 35.5%, respectively.
In the same order, the values of `O=C(Nc1ccc2c(c1)CCC2)c1ccccc1F` are 30.3% and 36.4%.
`NC(=O)c1ccccc1N/C=C/C(=O)c1ccccc1`: the activity turned out to be 73.4% in test [1] and 58.9% in test [2].
On the same counts, the results for `O=C(c1ccc2c3n(nc2c1)-c1ccccc1CO3)N1CCCCC1` are 79.2% and 78.4%.
On the same counts, the results for `O=C(NCCN1CCOCC1)NC1(C(F)(F)F)Oc2ccc(Cl)cc2O1` (centres undefined) are 32.6% and 26.8%.
On to `O=C(Nc1ccc2nc(-c3ccco3)[nH]c2c1)c1cccs1`, for which the activity in test [1] worked out at 72.4%; in test [2], 80.6%.
In the same order, the values of `C[n+]1c(-c2ccccc2)cc2c(=Cc3ccccc3)c3ccccc3n21` are 73.1% and 75.4%.
In the same order, the values of `Cc1c(C(=O)Nc2cccc([N+](=O)[O-])c2)csc1-c1ccccc1` are 56.5% and 48.1%.
In the same order, the values of `CCCCN(CC)S(=O)(=O)c1ccc(C(=O)N=c2sc3cc(NC(C)=O)ccc3n2C)cc1` are 20.9% and 53.8%.
Turning to `CCCCN(CC)CCCNC(=O)C1c2ccccc2C(=O)N(C)C1c1cn(C)c2ccccc12` (centres undefined), the activity came to 71.8% in test [1] and 69.7% in test [2].
Take `NC(Cc1ccc(C(F)(F)F)cc1)c1csc(NC(=O)Nc2ccccc2Oc2ccccc2)n1` (centres undefined): the results for the activity in test [1] and in test [2] were 75.1% and 93.7%, respectively.
For the molecule `CCN1CCN(Cc2ccc(NC(=O)c3cc(NC(=O)c4cnnc5ccccc45)cc(OC)c3)cc2C(F)(F)F)CC1`, the activity in test [1] worked out at 55.2%; in test [2], 93.9%.
On the same counts, the results for `O=C(CN1C(=O)c2ccccc2S1(=O)=O)c1ccccc1F` are 16.9% and 27.8%.
In the case of `Cc1cccc(Nc2nc(N)nc(CCl)n2)c1`, the activity in test [1] was found to be 97.7%; in test [2], 96.8%.
Consider `COCC(C)n1c(C)cc(C(=O)COC(=O)c2n[nH]c3ccccc23)c1C` (centres undefined), for which the activity was 58.5% in test [1] and 51.9% in test [2].
Turning to `O=Cc1s/c(=N\S(=O)(=O)c2ccccc2)n(CCCCl)c1Cl`, the values for the activity in test [1] and in test [2] were 94.2% and 88.6%, respectively.
`COc1cc(/C=N/NC(=O)c2nnn(-c3nonc3N)c2C)ccc1OCc1ccc(Cl)cc1`: the activity in test [1] was found to be 39%; in test [2] it was 20.6%.
On the same counts, the results for `Cc1ccc(-c2cc(C(=O)N/N=C/c3ccc([N+](=O)[O-])o3)c3ccccc3n2)o1` are 83.8% and 73.7%.
On the same counts, the results for `CC1CCN(c2ccc(-c3ccc(NC(=O)C(F)(F)F)cc3)nn2)CC1` are 94.6% and 96%.
Regarding `Cc1nc2cc(NC(=O)Nc3nccs3)ccc2n1C`, the activity in test [1] was found to be 63.5%; in test [2], 60.8%.
On the same counts, the results for `Oc1ccccc1-c1cc(-c2ccccc2)no1` are 46.3% and 37.7%.
With `O=C(Nc1ccc2c(c1)OCCO2)c1ccc2nccnc2c1`, the activity in test [1] came out at 53.5%; in test [2], 50.4%.
In the same order, the values of `N#Cc1ccc(NC(=O)Nc2ccc(Cl)cc2)cc1` are 81% and 65.3%.
On the same counts, the results for `O=C(Nc1ccccc1)Nc1ccc(C(=O)N2CCCC2)cc1` are 65.6% and 71.5%.
On the same counts, the results for `Cc1nc2c(-c3ccc(F)cc3)cnn2c(N)c1-c1ccc(F)cc1` are 66.2% and 57%.
For `CC(C)(C)OC(=O)NCCCC[C@H](NC(=O)c1[nH]cnc1C(=O)N[C@@H](Cc1ccccc1)C(=O)OC(C)(C)C)C(=O)OC(C)(C)C`, the results for the activity in test [1] and in test [2] were 84% and 64.7%, respectively.
Turning to `Cc1ccc(N=Cc2c(C)[nH]n(-c3nc4ccccc4[nH]3)c2=O)cc1`, the activity in test [1] is 88.6%; in test [2], 88.8%.

The values above are taken from PubChem BioAssay.
